Molecules are shown by their SMILES. About 83,000 compounds went through this panel and 20% of them were active in at least one assay; those are over-represented in the sample as a whole.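 The test compound was applied at a single concentration to cells in 96-well plates for 48 hours, and percent growth was recorded.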 Unmarked numbers belong to inactive results. Activity calls are given as the source filed them. How the source made its calls: active means growth percent below 10; inactive means the rest.

This experiment concerns NCI-H322M lung. Briefly: NCI-60 one-dose screen, 48 h (100 = growth as untreated, 0 = no growth, -100 = all killed). Conditions: 10 µM.
In the case of `O=C(c1ccc(Cl)cc1)C1[C@H](c2ccccc2Br)[C@@H](c2ccccc2)NC12C(=O)Nc1ccc(Cl)cc12` (stereo partly specified), the growth was 44.7%.

On to `Cc1ccc(NCC(=O)Nn2c(COc3ccccc3)nc3ccccc3c2=O)cc1`, for which the growth is 85.9%.

With `NS(=O)(=O)c1ccc(N=Nc2c(O)n(CC(=O)Nc3ccccc3Br)c3ccccc23)cc1`, the growth is 50.3%.

For `CN(C(=O)c1ccc(C(F)(F)F)cc1C(F)(F)F)c1sc2c(c1C#N)CCC(=O)C2`, the growth was 93.6%. Consider `CC(C)(C)Nc1nc2cc(Cl)c(Cl)cc2nc1S(C)(=O)=O`, for which the growth was 98%.

In the case of `Cc1ccc(/C(N)=N/c2sc(-c3ccccc3)nc2-c2ccccc2)cc1`, the growth was 90.2%.

In the case of `O=c1cc(-c2ccccc2)oc2cc(OCCCNCc3ccccc3)cc(O)c12`, the growth was 31%. Regarding `CCOC(=O)C1NN(c2ccc(S(N)(=O)=O)cc2)c2nc3nc(-c4cccs4)cc(-c4cccs4)c3c(=O)n21` (stereo unspecified), the growth was 99.7%. With `N#Cc1c(NC(=O)c2ccc(C(F)(F)F)cc2)sc2c1CCC(O)=C2`, the growth is 46.1%. For the molecule `COc1ccc2[nH]cc(/C=N/Nc3ccc(Br)cn3)c2c1`, the growth was 43.8%. Turning to `Cc1cc(C(F)(F)F)ccc1C(=O)Nc1sc2c(c1C#N)CCC(=O)C2`, the growth is 29.8%.

In the case of `Cc1ccc(F)cc1N/C=c1\s/c(=C(\C#N)C(=O)Nc2ccccc2)n(-c2ccccc2)c1=O`, the growth was 81.8%. For `CCCn1c(=O)c2[nH]c(-c3ccc(OCc4nc5ccc(C)cc5[nH]4)cc3)nc2n(CCC)c1=O`, the growth is 40.3%. On to `O=C(O)CCCCCCCCCCN1C(=O)/C(=C/c2cnc(-c3ccccc3)s2)SC1=S`, for which the growth was 80.6%. In the case of `O=C1NC(=NC2CCCCCC2)N/C1=C\c1ccc2ncoc2c1`, the growth is 24.5%.

`COc1ccc2[nH]c(=O)c(CSc3cccc(N)c3)cc2c1`: the growth was 74.6%. In the case of `O=C(c1ccc(Cl)cc1)C1[C@H](c2ccc(Br)cc2)[C@@H](c2ccccc2)NC12C(=O)Nc1ccc(Cl)cc12` (stereo partly specified) it was -28.6% (active); in that of `C=CC(=O)Nc1ccc(C(=O)/C=C/c2ccc(N(C)CCF)cc2)c(O)c1`, 25.6%; in that of `COc1cccc(/C=C2\N=C(C)N(CCc3ccc(S(N)(=O)=O)cc3)C2=O)c1`, 96.5%. Regarding `N#Cc1c(NC(=O)c2ccc(C(F)(F)F)cc2)sc2c1CCC(=O)C2`, the growth was 22.3%. In the case of `COc1cc2oc(-c3cccc(C(=O)Nc4ccc(Cl)cc4)c3)cc(=O)c2c(OCCNC(=O)CNC(=O)OC(C)(C)C)c1OC` it was 71.6%; in that of `Cc1ccc(C(=O)NNC(=O)CSc2nc3ccccc3c(=O)[nH]2)cc1`, 99.2%; in that of `Brc1ccc(/C=N/Nc2ncnc3sc4c(c23)CCN(Cc2ccccc2)C4)cc1`, 94.1%. Consider `Cc1cc2nc3c4ccccc4n(CCO)c3nc2cc1C`, for which the growth is 92.4%.

On to `O=C1NC(=NC23CC4CC(CC(C4)C2)C3)N/C1=C\c1ccc2ncccc2n1`, for which the growth was -10.2% (active).

For the molecule `CN1CCN(Cc2ccc(C(=O)Nc3cccc(Nc4ccc5cc(O)ccc5n4)c3)cc2C(F)(F)F)CC1`, the growth was -28.9% (active).
